Bioassay records: PubChem, National Center for Advancing Translational Sciences (NCATS)
HT1080 IDH1KD tx: qHTS for induction of synthetic lethality in tumor cells producing 2HG: qHTS for the HT-1080-IDH1KD cell line. 360,000 tested, 2% active. HT-1080 IDH1 knockdown viability, ATP luminescence, 48 h. Potency, µM (highest dose often 46.1 µM), without a hit: top-dose activity, negative = toxicity, most hits filed as cytotoxic;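 also: potency is read from the fitted curve at half-maximal effect; 0% = DMSO wells and -100% = cell-free medium wells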
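After a 2 h attachment period, IDH1KD HT-1080 cells took pin-transferred compound for 48 h at 37 °C; ATP-based luminescence after 10 min room-temperature reagent incubation reported viability.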
DT40 TDP1 no CPT: qHTS for Inhibitors of human tyrosyl-DNA phosphodiesterase 1 (TDP1): qHTS in cells in absence of CPT. Potency, µM (titrated, usually from 46.2 µM), inactives show at the top dose activity change, negative = growth inhibition, actives largely listed as inhibitors. DT40 Tdp1-/- hTDP1 cells, no CPT, ATP luminescence, 48 h. 420,000 tested, 15% active; also: potency is read from the fitted curve at half-maximal effect; nearly all actives have a fitted effect of over 55% in size
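Chicken DT40 Tdp1-/- cells stably complemented with human TDP1 were seeded at 400 cells/well with DMSO in place of 20 nM camptothecin. After compound pinning, cells grew at least 48 hr at 37 °C; viability read by CellTiter-Glo luminescence.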
IL-1B inflam inh: qHTS for Inhibitors of Inflammasome Signaling: IL-1-beta AlphaLISA Primary Screen; THP-1 LPS/ATP IL-1B secretion, AlphaLISA, 16 h; active compounds read low; activity change, % at 57.5 µM; 360,000 tested, 4.7% active; AID 743279, 2014; in the data active = activity change below about -50%; inconclusive = mostly about -30% to -49%
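THP-1 cells pretreated 1 hr with compounds (up to 57.5 uM final), then stimulated with LPS (250 ng/mL final) plus ATP (1.25 mM final); secreted IL-1B measured by AlphaLISA after 16 hr, decreased signal indicating inhibition.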
TDP1 cell CPT: qHTS for Inhibitors of human tyrosyl-DNA phosphodiesterase 1 (TDP1): qHTS in cells in presence of CPT. chicken DT40 Tdp1-/-;hTDP1 cells + 20 nM CPT, ATP luminescence, 48 h. Potency, µM (series often up to 46.2 µM), for inactives: at the top dose activity change, negative = growth inhibition, most hits filed as inhibitors. 420,000 tested, 12% active. AID 686979, 2013; also: potency is read from the fitted curve at half-maximal effect; nearly all actives have a fitted effect of over 55% in size
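Cell growth measured by CellTiter-Glo luminescence after a minimum 48 h, 37 C compound exposure with 20 nM CPT in Tdp1-knockout DT40 cells stably expressing hTDP1, seeded 400/well; qHTS titration format.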
HT1080-NT tox: qHTS for induction of synthetic lethality in tumor cells producing 2HG: qHTS for the HT-1080-NT fibrosarcoma cell line; HT-1080-NT fibrosarcoma viability, CellTiter-Glo ATP luminescence, 48 h; Potency, µM (highest dose often 46.1 µM), for the others: at the highest dose activity, negative = less viability, usual class: cytotoxic; 360,000 tested, 1.6% active;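 also: NT is the 2HG producing partner of a matched IDH1 knockdown line; potency is read from the fitted curve at half-maximal effect; 0% = DMSO-treated cells and -100% = media-only wells without cells; nearly all actives have a fitted effect of over 55% in size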
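Read-out is CellTiter-Glo luminescence after 10 minutes at room temperature, following 48 hours' compound treatment of HT-1080-NT cells (750 cells/well, RPMI, 5% FBS, 37 degrees C).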
Active calls of the source: *; u = inconclusive; x = not tested or not shown. Shown are actives, neighbours in structure and some others; about 19% of the full set was active somewhere. Unless noted, calls follow the shape of the dose curve; as a rule, active = well fitted curve in the direction sought with a large enough effect; inconclusive = small, poorly fitted or top-dose-only effect, or another doubt; inactive = no such curve, though single readings can be large; an effect the other way counts as inactive or inconclusive. Unless noted, % is scaled to controls: 0 for no effect and ±100 for the full control effect.

SMILES | HT1080 IDH1KD tx | DT40 TDP1 no CPT | IL-1B inflam inh | TDP1 cell CPT | HT1080-NT tox
COc1cc(S(=O)(=O)O)c(C)cc1N=Nc1c(O)ccc2cc(S(=O)(=O)O)ccc12 | x | u | x | 0% | x
OC(COCC(F)(F)C(F)(F)C(F)(F)C(F)F)Cn1c2ccc(Cl)cc2c2cc(Cl)ccc21 (stereo not given) | u | 2.6µM* | -97* | 3.7µM* | u
COc1ccccc1Nc1ccc(NS(=O)(=O)c2ccc(C(C)=O)cc2)cc1 | -2% | 16µM* | -16 | -19% | 0%
O=C(O)CC1(CC(=O)Nc2ccccc2Br)CCCC1 | 9% | -18% | 15 | -5% | 9%
O=C(Nc1nc(OCC(F)(F)F)cnc1/C=C\c1ccccc1)c1ccccc1 | 0% | u | -9 | -15% | -3%
OCCn1c(-c2ccc(F)cc2)csc1=Nc1ccccc1 | -9% | 21µM* | -53* | u | -3%
CCCCn1cnc2c(oc3nc4c(cc32)CCCC4)c1=O | 1% | -30% | -60* | -19% | -4%
CCCn1c(=O)c2sccc2n2c(CCCC(=O)NCCc3ccc(Cl)cc3)nnc12 | x | 21µM* | x | u | x
CCCSC(=S)c1c(C)[nH]n(-c2ccccc2)c1=O | 13µM* | 16µM* | -10 | 21µM* | u
C[C@@H]1CN([C@H](C)CO)C(=O)CCCn2cc(nn2)CO[C@H]1CN(C)C(=O)c1ccc2ccn(C)c2c1 | 2% | 32% | -2 | 3% | 28%
COc1ccc(C(C)NS(=O)(=O)Cc2ccccc2)cc1 (stereo not given) | 12% | -1% | -2 | 8% | 8%
COc1cccc(Cn2cnc(-c3ccccc3OC)c2C2CC2)c1 | u | 21µM* | 0 | u | u
O=C(Nc1ccccc1)N1CCN(c2ccc(C(F)(F)F)cn2)CC1 | -6% | 23µM* | u | 7.3µM* | 16%
COc1cc(OC)c2ccc(=O)oc2c1C(CCN1CCCC(C)C1)c1ccc(N(C)C)cc1 (stereo not given) | -9% | u | -9 | 21µM* | -4%
CCOc1ccc(CN(C)C(=O)c2cccc(S(=O)(=O)N3CCCC3)c2)cc1OC | 1% | -22% | -15 | -9% | 0%
CN1CCN(c2nc3ccccn3c(=O)c2/C=C(\C#N)S(=O)(=O)c2ccc(Cl)cc2)CC1 | -2% | -5% | 32 | 5% | 4%
CC[C@@H](C)[C@@H](CO)NC(=O)[C@H]1O[C@@H](n2cnc3c(N)ncnc32)[C@H](O)[C@@H]1O | 15% | 6% | 8 | 9% | 6%
CC(C)=C1SC(N2CCOCC2)=NC1=O | 0% | -10% | -6 | 2% | 0%
Cc1noc(C)c1COC(=O)c1ccccc1Sc1ccccc1C#N | -28% | u | -20 | 26µM* | -6%
Cc1ccc2oc(=O)n(CCCOc3ccccc3Cl)c2c1 | x | u | x | 21µM* | x
COc1ccc(-n2c(=O)c(-c3cc(F)cc(F)c3)nc3cnc(N(C)C)nc32)cc1 | x | -1% | x | 1% | x
CCCCONc1ncnc2nonc12 | 10% | -21% | 14 | -4% | 13%
COc1ccc(CCn2nnc3ccccc3c2=O)cc1OC | 19% | u | -9 | -24% | 16%
